Bioassay records (PubChem BioAssay)
HCV inh – qHTS Assay for Inhibitors of Hepatitis C Virus (HCV) | Huh7.5.1 HCVcc-Cre infection, luciferase reporter, 44 h | Potency, µM (titrated, usually from 41.8 µM), usual class: inhibitors | 340,000 tested, 3.4% active | AID 651820, 2012; active means well fitted inhibition curve with a large enough effect; inconclusive means small, poorly fitted or top-dose-only effect, or another doubt; inactive means no such curve, though single readings can be large or run the other way
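HCVcc-Cre virus at an moi near 0.5 was added right after compound to cells cultured 4 h from seeding (1,000 cells/well). Luciferase activity was determined 44 h later, 15 min after substrate addition at RT.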
HCMV antiviral – qHTS Assay for inhibitors of the human cytomegalovirus (HCMV); AID 1259415, 2018; HFF cells, HCMV-luciferase reporter, 72 h; active compounds read low; activity change, negative = inhibition, % at 57.5 µM; 410,000 tested, 4.5% active; in the data active means activity change below about -60%; inconclusive means no clear call, values can overlap the other calls; inactive means above about -39%
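Steps: HFFs plated, 16 h 37C; compounds added; HCMV-luciferase added to MOI 1 PFU/cell; 72 h 37C; OneGlo reagent, 5 min room temperature; luminescence read, normalized to controls.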
Vaccinia mCherry – qHTS for Stage-Specific Inhibitors of Vaccinia Orthopoxvirus: mCherry Reporter Primary qHTS. Vaccinia virus mCherry reporter infection, fluorescence. Potency, µM (series often up to 36.5 µM), actives largely listed as inhibitors. 310,000 tested, 0.63% active; calls by dose curve; tested in A549 cells; further: nearly all actives have a fitted effect of over 35% in size
Vaccinia Venus – qHTS for Stage-Specific Inhibitors of Vaccinia Orthopoxvirus: Venus Reporter Primary qHTS; 330,000 tested, 0.46% active; Potency, µM (doses to about 36.5 µM), usual class: inhibitors; Vaccinia virus Venus reporter expression, fluorescence; AID 720580, 2013; calls by dose curve; tested in A549 cells; further: nearly all actives have a fitted effect of over 30% in size
FMDV antiviral – High Throughput Screening for Foot and Mouth Disease Virus Antivirals | FMDV antiviral cell-based qHTS | Potency, µM (top dose mostly 57.9 µM), most hits filed as inhibitors | 410,000 tested, 1.2% active; calls by dose curve; tested in HEK293T cells; further: read-out not given here; nearly all actives have a fitted effect of over 45% in size
Of the large screens only hits and unclear results are named; the others gave an inactive call; ! = a repeat was not active. Only some compounds are listed: those with a hit (about 7.3% of all), similar ones and a draw of the others.

Cc1ccccc1-c1cc(-c2ccccc2O)n[nH]1	HCV inh 7.1µM
O=C(NCCN1C(=O)S/C(=C\c2ccc(Cl)c([N+](=O)[O-])c2)C1=O)C1=COCCO1	HCV inh 11µM
O=C(CCC1CCCC1)N1CCc2c([nH]c3ccccc23)C1c1ccc(Cl)cc1 (stereo not drawn)	HCMV antiviral -69 (no result: HCV inh)
Cc1c(C(=O)OCC2CCCO2)[nH]c2c1C(=O)CC(c1ccc(N(C)C)cc1)C2 (stereo not drawn)	HCV inh inconclusive, FMDV antiviral 20µM
CCc1nnc(SCc2cccc(Cl)c2)c2cc3sccc3n12	none (no result: HCV inh)
C=CCNC(=S)N/N=C(\C)c1ccccn1	HCMV antiviral -103, FMDV antiviral inconclusive (no result: Vaccinia mCherry, Vaccinia Venus)
CCn1c(=O)c2cc(C(=O)N(CCCOC(C)C)Cc3ccco3)sc2c2ccccc21	none (no result: HCV inh)
CCN(CC)S(=O)(=O)c1ccc(N/N=C/c2cccnc2)nc1	none (no result: Vaccinia mCherry, Vaccinia Venus)
COc1ccc(-n2ccnc2SCC(=O)Nc2ccc3c(c2)OCO3)cc1	HCMV antiviral -74.4 (no result: HCV inh)
COc1ccc(/C=N/NC(=O)c2ccc(N(C)S(=O)(=O)c3ccccc3)cc2)cc1	HCV inh 13µM, FMDV antiviral inconclusive (no result: Vaccinia mCherry, Vaccinia Venus)
COc1cccc(-c2nn(C)c3sc(C(=O)NCc4ccco4)cc23)c1	HCV inh 7.1µM, Vaccinia Venus inconclusive
Cc1ccccc1OCC(=O)N(Cc1nc(-c2ccccc2)no1)C(C)C	none (no result: FMDV antiviral)
CC[N+](CC)=N/N=C1\C=CC[N+]([O-])=C1	none (no result: HCV inh)
COc1cc(-c2nc(-c3ccccc3)c(-c3cccs3)[nH]2)cc(OC)c1OC	HCV inh 22µM (no result: Vaccinia mCherry, Vaccinia Venus)
O=C(Nc1ccccc1Sc1ccccc1)c1cnn2c1NC(=C1CC1)C=C2C(F)F	none (no result: HCV inh, HCMV antiviral, FMDV antiviral)
O=S(=O)(c1ccc2ccccc2c1)N1CCN(C2CCN(Cc3ccccc3)CC2)CC1	HCV inh 22.4µM, FMDV antiviral inconclusive (no result: Vaccinia mCherry, Vaccinia Venus)
CCOC(=O)Cc1nnc(Nc2ccc(C)cc2C)c2ccccc12	HCMV antiviral -60, FMDV antiviral inconclusive
NC(=S)NN=C(c1ccc(F)cc1)C1CC1	Vaccinia mCherry inconclusive, Vaccinia Venus inconclusive
Cc1ccc(C(=O)Nc2ccccc2C(=O)O)cc1S(=O)(=O)NCc1ccccc1	none (no result: Vaccinia mCherry, Vaccinia Venus)
O=C(Nc1ccc(F)cc1F)c1cc(-c2ccc3c(c2)OCO3)on1	none
CC1=C(C(=O)OCc2ccccc2)C(c2ccccc2Br)NC(=O)N1 (stereo not drawn)	HCV inh 10µM, FMDV antiviral 28µM
COc1ccc(NC(=O)Cc2c(SC)c3ccccc3n2Cc2ccccc2)cc1	HCMV antiviral -86.9, Vaccinia Venus inconclusive
O=C(Nc1nnc2n1CCS2)c1cc(C(F)(F)F)cc(C(F)(F)F)c1	none (no result: HCV inh)
Oc1ccc(/C=N/Nc2nc(-c3cccnc3)nc3ccccc23)c(O)c1	HCV inh 11.2µM, Vaccinia mCherry inconclusive
Cc1ccc(C)c(N(C)S(=O)(=O)c2ccc3[nH]cc(C(=O)NCCN4CCOCC4)c(=O)c3c2)c1	FMDV antiviral inconclusive
Cc1c(CCOC(=O)CC23CC4CC(CC(C4)C2)C3)sc[n+]1Cc1ccccc1	HCMV antiviral inconclusive, FMDV antiviral inconclusive (no result: Vaccinia mCherry, Vaccinia Venus)
CC1CC(OC(=O)C2CCN(S(=O)(=O)c3ccc(F)cc3)CC2)C(=O)O1 (stereo not drawn)	none
CC(C)Cc1nnc(NC(=O)c2ccc3c(c2)OCCO3)s1	none (no result: Vaccinia mCherry, Vaccinia Venus)
Cc1nc2c(ccc3nc(NC(=O)Cc4ccccc4)sc32)s1	HCV inh 10µM
O=C(NC(NC1CCS(=O)(=O)C1)C(=O)c1cccs1)c1ccccc1 (stereo not drawn)	none (no result: Vaccinia mCherry)
COc1cccc(CNC(=O)c2cccc(S(=O)(=O)N3CCN(C)CC3)c2)c1	none
Cc1ccccc1C(=O)c1cccn1CC(=O)NCCCN1CCCCC1	none
Cn1cnnc1Sc1ccc(CN2CCOc3ccc(C4=Cc5ccccc5C4)cc3C2)o1	none (no result: HCV inh, HCMV antiviral)
Cc1ccc(Oc2ccccc2NC(=O)CSCC(=O)Nc2cc(C)on2)cc1	HCV inh inconclusive, HCMV antiviral -75, FMDV antiviral inconclusive
O=C1C=CC(=C(c2ccc(O)cc2)c2ccc(O)cc2)C=C1	HCV inh 10µM, HCMV antiviral -100.1, FMDV antiviral 12.6µM
COc1ccccc1-c1cnn2c(NCCc3ccccc3)cc(C)nc12	HCV inh 10µM
Cc1cccc(NC(=O)COC(=O)CCCC2=NS(=O)(=O)c3ccccc3N2)c1	HCMV antiviral -104!
CCOCCCn1c(SCc2nc3ccccc3s2)nc2ccccc2c1=O	HCV inh 11µM, HCMV antiviral -78
CCOC(=O)[C@]12Cc3cc(Cl)ccc3[C@H]1N(C(C)C)C(=O)c1ccccc12	HCMV antiviral -99, Vaccinia mCherry inconclusive, Vaccinia Venus inconclusive, FMDV antiviral 10µM (no result: HCV inh)
Cc1ccc(-c2csc(N(CCCN3CCOCC3)C(=O)c3ccco3)n2)cc1	HCV inh 11µM (no result: FMDV antiviral)
COc1cccc(-n2ccnc2SCC(=O)Nc2c(C)cc(C)cc2C)c1	HCMV antiviral -102.0 (no result: HCV inh)
S=c1[nH]nc(-c2ccccc2)n1Cc1ccccc1	none
N#Cc1ccc(C(=O)NC2CCCCCCC2)cc1	none
CC(C)(C)N(NC(=O)Nc1ccc(Cl)c(Cl)c1)C(=O)c1ccccc1	HCV inh inconclusive, HCMV antiviral -79.6, Vaccinia Venus 12.6µM, FMDV antiviral inconclusive
COc1ccc2c(C)cc(Sc3nnnn3-c3ccccc3)nc2c1	HCMV antiviral -101.0, Vaccinia mCherry inconclusive
COCC(=O)Nc1cc(C(=O)N2CCCCC2c2nccn2C)cc2nc(-c3ccccc3)n(C)c12 (stereo not drawn)	none (no result: HCV inh, HCMV antiviral)
CC(=O)Nc1ccc(C(=O)NNS(=O)(=O)c2ccc(C)cc2)cc1	HCMV antiviral inconclusive
COc1ccccc1NC(=O)C1CCCN(c2ncnc3onc(-c4ccc(F)cc4)c23)C1 (stereo not drawn)	none (no result: HCV inh)
COc1ccc(-c2ccc3c(c2)N(C(C)C)C(=O)COC3)cc1	none (no result: HCV inh, Vaccinia mCherry, Vaccinia Venus, FMDV antiviral)
O=C(NCCc1ccc(F)cc1)C(=O)NCC1CCCN1S(=O)(=O)c1ccccc1 (stereo not drawn)	HCV inh 11.2µM, Vaccinia mCherry inconclusive, FMDV antiviral 39.8µM
CS(=O)(=O)c1ccc2nc(NC(=O)CN3CCC(Cc4ccccc4)CC3)sc2c1	HCMV antiviral -85
COc1ccc(NC(=O)Nc2ccc(Cc3ccncc3)cc2)cc1OC	HCV inh inconclusive, Vaccinia mCherry inconclusive, FMDV antiviral 22.4µM
CCOCCN1CCN(c2c(C)c(C)nc3cc(-c4cc(OC)cc(OC)c4)nn23)CC1	HCV inh inconclusive, HCMV antiviral -84, Vaccinia mCherry inconclusive
